Measured values reported in PubChem BioAssay.
Calls of active or inactive are those of the source.

Legend:
[1] = binders of probe aFSTL3 on microarray, primary screen, stem cell growth factor project, biochemical, small-molecule microarray, fluorescence 635/667 (AID 1064); conditions: higher = more signal; small-molecule microarray, probe aFSTL3, fluorescence unless noted;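 further: measures binding of the biotinylated anti-FSTL3 antibody to printed compounds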
[2] = binders from COS7 lysate, DM2A8 probe, primary screen, torsin A project, cell lysate, small-molecule microarray, fluorescence 635/667 (AID 1065); conditions: higher = more signal; small-molecule microarray, COS7 cell lysate, probe DM2A8, fluorescence, COS7 lysate expressing mutant human TOR1A unless noted
[3] = binders of probe aFGF2 on microarray, primary screen, stem cell growth factor project, biochemical, small-molecule microarray, fluorescence 635/667 (AID 1067); conditions: higher = more signal; small-molecule microarray, probe aFGF2, fluorescence unless noted;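 further: measures binding of biotinylated aFGF2 protein to printed compounds on slides; z-score merges feature fluorescence and signal-to-noise across triplicate slides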
[4] = binders of probe aFGF10 on microarray, primary screen, stem cell growth factor project, biochemical, small-molecule microarray, fluorescence 635/667 (AID 1071); conditions: higher = more signal; small-molecule microarray, probe aFGF10, fluorescence unless noted;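 further: score merges 667 nm spot intensity and signal to noise from triplicate slides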
[5] = biological target: Neurogenic locus notch homolog protein 2 (Homo sapiens) (UniProt Q04721); test: Notch2 binders on small-molecule microarrays, primary screen, biochemical, small-molecule microarray, 635 nm fluorescence, stem cell growth factors (AID 1073); conditions: Notch2 binding, higher = more signal
[6] = biological target: Pro-neuregulin-1, membrane-bound isoform (Homo sapiens) (UniProt Q02297); test: NRG1 binders on small-molecule microarrays, primary screen, psychiatric disease protein project, biochemical, small-molecule microarray, fluorescence 635/667 (AID 1075); conditions: NRG1 binding, 635 nm fluorescence, higher = more signal;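 further: score combines 667 nm spot fluorescence with signal to noise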
[7] = system: Neuregulin-1 EGF-like domain; test: binders of neuregulin-1 EGF-like domain, primary screen, biochemical, small-molecule microarray, 635 nm fluorescence (AID 1081); conditions: small-molecule microarray binding, higher = more signal;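 further: binding of the protein to compounds printed on small-molecule microarray slides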
[8] = FRG1 promoter luciferase signal modulators, primary screen, FRG1 inhibition for FSHD, cell-based, C2C12 myotubes, firefly/Renilla luciferase, luminescence (AID 1084); conditions: higher = more signal, called active from +8 up or from −8 down unless noted
[9] = binders of probe aFST on microarray, primary screen, stem cell growth factor project, biochemical, small-molecule microarray, fluorescence 635/667 (AID 1086); conditions: higher = more signal;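 further: score merges 667 nm fluorescence with signal-to-noise of each printed compound spot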
[10] = binders of probe aHhip on microarray, primary screen, stem cell growth factor project, biochemical, small-molecule microarray, fluorescence 635/667 (AID 1087); conditions: higher = more signal;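 further: score merges spot fluorescence at 667nm with spot signal to noise ratio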
[11] = system: PRMT1 (protein arginine N-methyltransferase 1); test: PRMT1 binders on small-molecule microarrays, primary screen, biochemical, small-molecule microarray, 635 nm fluorescence (AID 1088); conditions: small-molecule microarray binding, higher = more signal;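 further: binding of Prmt1 protein to compounds spotted on small-molecule microarray slides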
[12] = yeast growth modulation, basal conditions, primary screen, YJM789 clinical isolate, OD600, 24 h (AID 1089);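 further: growth of clinical yeast isolate S. cerevisiae YJM 789 seeded 1000 cells per well; test concentration not given here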; conditions: S. cerevisiae YJM789 growth; higher = more signal, called active from +8 up or from −8 down unless noted
[13] = fission yeast growth modulation, primary screen, strain 972, OD600, 24 h, no modulator (AID 1090);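 further: basal condition with compound alone and no growth modifier present; test concentration not given here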; conditions: S. pombe 972 growth; higher = more signal, called active from +8 up or from −8 down unless noted
[14] = S. cerevisiae growth modulation with rapamycin, primary screen, strain BY4716, OD600, 96 h (AID 1091); conditions: higher = more signal, called active from +8 up or from −8 down unless noted; further: test concentration not given here
[15] = biological target: Torsin-1A-interacting protein 2 (Homo sapiens) (UniProt Q8NFQ8); test: LULL1 binders on small-molecule microarray, primary screen, cell lysate, human LULL1 lysate, 635/667 nm fluorescence (AID 1092); conditions: hLULL1 lysate binding, 635 nm fluorescence, higher = more signal;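 further: probe is lysate of COS7 cells overexpressing human LULL1; score merges per-feature 667 nm fluorescence with signal-to-noise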
[16] = E. coli growth modulation, two-sided OD650, primary screen, E. coli filamentation project, strain DRC41, 24 h (AID 1093); conditions: OD650, 24 h; higher = more signal, called active from +8 up or from −8 down unless noted;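 further: MC1000 strain lacking acrAB efflux and sulA so SOS filamentation is blocked; test concentration not given here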
[17] = small-molecule microarray binders of probe aLefty2, primary screen, biochemical, biotinylated probe, 635/667 nm fluorescence (AID 1094); conditions: higher = more signal; small-molecule microarray, probe aLefty2, fluorescence unless noted;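 further: score merges spot fluorescence near 667 nm with spot signal-to-noise ratio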
[18] = system: Noggin (protein binding on small-molecule microarray); test: Noggin binders on small-molecule microarray, primary screen, biochemical, 635/667 nm fluorescence (AID 1095); conditions: 635 nm fluorescence, higher = more signal;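 further: score merges 667 nm feature fluorescence with signal to noise over triplicate slides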
[19] = biological target: Neurogenic locus notch homolog protein 3 (Homo sapiens) (UniProt Q9UM47); test: NOTCH3 binders on small-molecule microarray, primary screen, biochemical, 635/667 nm fluorescence (AID 1096); conditions: NOTCH3 binding, 635 nm fluorescence, higher = more signal
[20] = small-molecule microarray binders of probe aEGFR, primary screen, biochemical, biotinylated probe, 635/667 nm fluorescence (AID 1097); conditions: higher = more signal; small-molecule microarray, probe aEGFR, fluorescence unless noted;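 further: probe is a biotinylated anti-EGFR antibody binding compounds printed on slides; score combines fluorescence near 667 nm and signal to noise of each spot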

Neurogenic locus notch homolog protein 3 (Homo sapiens), sequence (Q9UM47 whole entry, looked up): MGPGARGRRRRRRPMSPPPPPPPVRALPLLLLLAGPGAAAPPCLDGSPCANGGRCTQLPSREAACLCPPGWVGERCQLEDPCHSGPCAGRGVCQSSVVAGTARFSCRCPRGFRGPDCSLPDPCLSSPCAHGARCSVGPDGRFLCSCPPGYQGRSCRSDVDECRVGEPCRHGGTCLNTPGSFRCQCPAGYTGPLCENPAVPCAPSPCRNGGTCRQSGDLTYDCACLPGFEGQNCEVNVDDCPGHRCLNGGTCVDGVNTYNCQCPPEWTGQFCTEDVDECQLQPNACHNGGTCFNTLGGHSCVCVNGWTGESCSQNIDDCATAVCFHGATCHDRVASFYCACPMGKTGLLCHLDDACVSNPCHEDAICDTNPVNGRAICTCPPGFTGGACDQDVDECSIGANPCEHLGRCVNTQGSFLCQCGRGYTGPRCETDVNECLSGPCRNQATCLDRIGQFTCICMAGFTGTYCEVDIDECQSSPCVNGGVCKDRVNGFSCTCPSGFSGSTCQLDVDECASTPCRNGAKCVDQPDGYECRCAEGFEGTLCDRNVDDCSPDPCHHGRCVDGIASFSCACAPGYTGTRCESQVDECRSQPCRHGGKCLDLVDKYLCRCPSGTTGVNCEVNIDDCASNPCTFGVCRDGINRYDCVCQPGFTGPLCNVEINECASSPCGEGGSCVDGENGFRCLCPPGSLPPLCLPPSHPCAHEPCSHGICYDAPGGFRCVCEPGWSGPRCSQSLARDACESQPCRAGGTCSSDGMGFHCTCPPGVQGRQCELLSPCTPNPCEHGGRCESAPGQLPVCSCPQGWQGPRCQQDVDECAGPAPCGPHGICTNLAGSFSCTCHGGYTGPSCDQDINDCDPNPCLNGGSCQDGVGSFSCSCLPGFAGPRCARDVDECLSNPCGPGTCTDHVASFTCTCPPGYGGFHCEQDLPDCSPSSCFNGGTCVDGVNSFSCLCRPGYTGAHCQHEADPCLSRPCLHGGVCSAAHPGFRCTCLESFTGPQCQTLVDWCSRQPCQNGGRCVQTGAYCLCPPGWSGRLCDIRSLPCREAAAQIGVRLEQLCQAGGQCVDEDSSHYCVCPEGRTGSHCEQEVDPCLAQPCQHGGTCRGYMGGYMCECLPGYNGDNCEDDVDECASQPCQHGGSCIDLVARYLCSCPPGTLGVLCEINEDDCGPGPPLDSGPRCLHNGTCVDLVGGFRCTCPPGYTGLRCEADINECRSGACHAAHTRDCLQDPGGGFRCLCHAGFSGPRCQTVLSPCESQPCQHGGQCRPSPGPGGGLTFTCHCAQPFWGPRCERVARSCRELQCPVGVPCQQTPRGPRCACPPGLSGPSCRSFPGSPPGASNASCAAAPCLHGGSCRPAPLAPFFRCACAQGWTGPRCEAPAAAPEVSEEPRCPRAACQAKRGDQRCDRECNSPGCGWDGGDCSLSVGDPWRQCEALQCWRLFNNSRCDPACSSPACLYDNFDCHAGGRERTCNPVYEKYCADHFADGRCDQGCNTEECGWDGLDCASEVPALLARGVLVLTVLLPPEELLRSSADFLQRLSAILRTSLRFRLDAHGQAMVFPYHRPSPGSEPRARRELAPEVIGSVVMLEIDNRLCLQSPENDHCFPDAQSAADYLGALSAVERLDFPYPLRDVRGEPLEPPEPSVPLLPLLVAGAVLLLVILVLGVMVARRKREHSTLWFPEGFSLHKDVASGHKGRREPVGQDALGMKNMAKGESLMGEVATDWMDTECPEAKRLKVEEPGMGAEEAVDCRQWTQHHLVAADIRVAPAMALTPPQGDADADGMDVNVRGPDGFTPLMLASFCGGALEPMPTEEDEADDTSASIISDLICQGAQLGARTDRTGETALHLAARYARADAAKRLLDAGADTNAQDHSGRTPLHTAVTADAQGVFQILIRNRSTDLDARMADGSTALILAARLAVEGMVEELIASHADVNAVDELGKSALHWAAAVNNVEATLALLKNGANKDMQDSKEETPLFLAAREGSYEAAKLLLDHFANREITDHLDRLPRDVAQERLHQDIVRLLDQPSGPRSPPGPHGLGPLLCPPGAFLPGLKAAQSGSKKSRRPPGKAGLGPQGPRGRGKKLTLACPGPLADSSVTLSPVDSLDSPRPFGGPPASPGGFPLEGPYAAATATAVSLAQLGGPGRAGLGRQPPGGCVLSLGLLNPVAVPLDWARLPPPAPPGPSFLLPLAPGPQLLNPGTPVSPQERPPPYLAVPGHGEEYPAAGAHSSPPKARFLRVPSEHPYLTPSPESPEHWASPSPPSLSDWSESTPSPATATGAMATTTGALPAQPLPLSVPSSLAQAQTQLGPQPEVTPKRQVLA
Pro-neuregulin-1, membrane-bound isoform (Homo sapiens), sequence (Q02297 whole entry, looked up, the tested form may be a part, canonical isoform): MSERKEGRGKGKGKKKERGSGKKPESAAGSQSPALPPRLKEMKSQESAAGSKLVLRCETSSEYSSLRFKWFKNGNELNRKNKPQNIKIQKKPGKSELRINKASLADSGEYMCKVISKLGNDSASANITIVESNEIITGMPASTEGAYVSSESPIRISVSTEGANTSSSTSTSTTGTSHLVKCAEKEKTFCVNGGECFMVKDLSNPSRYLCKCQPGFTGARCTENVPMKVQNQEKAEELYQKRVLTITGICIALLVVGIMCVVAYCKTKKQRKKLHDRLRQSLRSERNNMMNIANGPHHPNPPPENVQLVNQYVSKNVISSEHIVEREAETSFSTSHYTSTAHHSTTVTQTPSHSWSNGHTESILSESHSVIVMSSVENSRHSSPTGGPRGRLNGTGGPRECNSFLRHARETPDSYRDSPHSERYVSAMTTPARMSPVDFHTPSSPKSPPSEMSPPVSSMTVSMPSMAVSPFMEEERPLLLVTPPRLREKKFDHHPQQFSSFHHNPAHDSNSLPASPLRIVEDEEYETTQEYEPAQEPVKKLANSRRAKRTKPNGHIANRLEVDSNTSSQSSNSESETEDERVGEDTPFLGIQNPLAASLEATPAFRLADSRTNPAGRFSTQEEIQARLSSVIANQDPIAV
Torsin-1A-interacting protein 2 (Homo sapiens), sequence (Q8NFQ8 whole entry, looked up): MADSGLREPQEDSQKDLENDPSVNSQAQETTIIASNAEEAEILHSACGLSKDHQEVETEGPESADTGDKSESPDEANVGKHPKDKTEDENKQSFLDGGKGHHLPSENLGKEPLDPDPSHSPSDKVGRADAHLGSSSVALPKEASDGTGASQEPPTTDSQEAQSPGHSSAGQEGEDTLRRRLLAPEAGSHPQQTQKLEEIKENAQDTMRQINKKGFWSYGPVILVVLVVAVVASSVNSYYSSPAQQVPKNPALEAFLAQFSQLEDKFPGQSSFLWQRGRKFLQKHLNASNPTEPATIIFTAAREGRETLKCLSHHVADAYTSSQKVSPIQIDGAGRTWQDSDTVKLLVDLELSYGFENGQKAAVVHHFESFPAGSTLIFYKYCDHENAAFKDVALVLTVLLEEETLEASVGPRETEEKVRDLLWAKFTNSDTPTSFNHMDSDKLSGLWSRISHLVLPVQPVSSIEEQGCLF

SMILES | composite z-score [1] | composite z-score [2] | composite z-score [3] | composite z-score [4] | composite z-score [5] | composite z-score [6] | composite z-score [7] | z-score [8] | composite z-score [9] | composite z-score [10] | composite z-score [11] | z-score [12] | z-score [13] | z-score [14] | composite z-score [15] | z-score [16] | composite z-score [17] | composite z-score [18] | composite z-score [19] | composite z-score [20]
CN1CCC(c2ccc(CO)cc2)=CC1c1cccs1 (stereo not given) | -0.182 | -0.191 | -0.128 | -0.53 | -0.131 | 0.0188 | 1.04 | 1.68 (inactive) | 0.13 | -0.134 | -0.534 | -0.539 (inactive) | -2.27 (inactive) | 2.81 (inactive) | -1.32 | 0.358 (inactive) | -0.166 | 0.269 | 0.245 | -0.0828
CCCC=C(CCC)[C@@H](NP(=O)(c1ccccc1)c1ccccc1)c1ccccc1 | -0.335 | 0.0595 | 0.0354 | 0.33 | 1.25 | -0.0154 | 0.318 | -0.763 (inactive) | 0.714 | 0.408 | 0.905 | -0.564 (inactive) | 0.652 (inactive) | 0.0781 (inactive) | 0.732 | -0.431 (inactive) | -0.17 | 1.11 | 0.474 | -0.106
CCCc1cc2c(n1Cc1cccc(Cl)c1)C(C)C1CN(C(=O)c3ccccc3)C(C)(C(=O)OC)C21 (stereo not given) | 1.04 | 0.49 | 0.169 | 0.241 | 1.51 | 1.92 | 1.11 | 0.703 (inactive) | 0.578 | 0.192 | -0.287 | -0.319 (inactive) | 0.431 (inactive) | 0.282 (inactive) | 3.21 | -0.449 (inactive) | 0.411 | -0.146 | 1.11 | 0.118
c1ccc(-c2cc3c(nc2-c2ccccc2)CCNC3)cc1 | 0.0329 | -0.112 | -0.0494 | -0.296 | -0.634 | -0.0361 | -0.969 | -0.148 (inactive) | 0.0294 | -0.374 | -0.93 | 0.52 (inactive) | 0.538 (inactive) | 2.17 (inactive) | -0.908 | -0.0201 (inactive) | -0.0831 | 0.297 | -0.73 | -0.238
C[C@H]1O[C@H]2C3=C(C(=O)[C@@H]4O[C@@H]4[C@@H]3O)[C@@H]1[C@@H]1[C@@H](C)OC=C3[C@@H](O)[C@H]4O[C@H]4C(=O)[C@]312 | -0.294 | 0.0164 | -0.102 | -0.494 | -0.468 | -0.48 | -0.894 | -2.19 (inactive) | -0.293 | -0.0994 | -1.42 | -1.16 (inactive) | -0.568 (inactive) | -0.584 (inactive) | -0.697 | -0.529 (inactive) | -0.166 | -0.394 | -1.62 | -0.0238
CCOC(=O)[C@H]1CC=C2C(=O)Oc3ccc(Br)cc3[C@@H]21 | 0.165 | 0.384 | -0.161 | -0.332 | -0.664 | 0.994 | 0.727 | -0.818 (inactive) | -0.598 | -0.134 | 1.41 | -24.8 (active) | -16.2 (active) | -1.8 (inactive) | 2.61 | -0.369 (inactive) | -0.183 | -0.701 | 0.428 | -0.249
COC(=O)[C@@]1(Cc2ccccc2)[C@H]2c3cc(C(=O)N(C)C)n(C)c3C[C@H]2CN1C(=O)c1ccccc1 | 0.739 | -0.389 | 0.175 | 0.536 | 1.59 | 2.02 | 1.14 | 1.51 (inactive) | 0.566 | 0.189 | -0.0444 | 0.16 (inactive) | 0.923 (inactive) | 0.462 (inactive) | 3.35 | 0.0234 (inactive) | 0.402 | -0.73 | -0.0403 | -0.0391
COc1cc2c(cc1O)C=[N+](C)CC2 | -0.0131 | -0.532 | -0.172 | -0.17 | -0.718 | -0.835 | -0.286 | -1.13 (inactive) | 0.169 | -0.639 | -0.592 | -1.76 (inactive) | -0.412 (inactive) | -1.25 (inactive) | -0.496 | -0.695 (inactive) | 0.0571 | 0.425 | -0.102 | -0.0967
CCCC[C@@H]1C[C@H]1[C@@H](NP(=O)(c1ccccc1)c1ccccc1)c1ccc(Cl)cc1 | 1.68 | -1.94 | -0.129 | -0.0013 | -0.438 | 0.291 | 0.142 | 0.695 (inactive) | -0.22 | -0.0994 | -0.571 | -0.513 (inactive) | -10.8 (active) | 0.0654 (inactive) | 0.748 | -0.412 (inactive) | 0.195 | -1.67 | -0.582 | -0.263
CCOC(=O)[C@H]1CC=C2C(=O)Oc3ccccc3[C@@H]21 | 0.0468 | -0.775 | -0.083 | -0.491 | -0.316 | 0.833 | -0.169 | 0.48 (inactive) | -0.203 | -0.0645 | -0.162 | -1.73 (inactive) | -5.83 (inactive) | -1.99 (inactive) | 1.55 | -0.0576 (inactive) | -0.134 | -1.09 | 0.0681 | -0.174
